Compounds with a hit are over-represented: about 1.2% of the library has one in this group of screens.
MRP reversal – reverses drug resistance mediated by MRP. differential viability (reversal), % at 10 µM. H69AR cells + 2 uM doxorubicin, CellTiter-Glo, 72 h. AID 602. 85,000 tested, 0.04% active;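 active = viability drop by adding the cancer drug above about 55%, with treated viability meeting a 40% cutoff, limit read from the data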;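 also: viability without doxorubicin minus viability with 2 µM doxorubicin for each compound; larger differential means the compound sensitizes cells more to doxorubicin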
CD11b adhes inh – inhibitors of human CD11b/CD18 binding to fibrinogen | P05107+P11215 | 93,000 tested, 0.54% active | inhibition, % at 10 µM | K562 CD11b/CD18 adhesion to fibrinogen, ATPlite luminescence; Mn2+ added to activate the integrin;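 active = primary inhibition of 50% or more at 10 µM, then 40% or more on retest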
MRP1 act – activators of MRP-1 | H69AR cells + doxorubicin, viability rescue, CellTiter-Glo | viability increase, % at 10 µM | 140,000 tested, 0.61% active;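 active = viability gain under doxorubicin at or above a set limit, the compound median plus 3 SD, cut at about 4.7% in these data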;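 also: MRP-1 overexpressing cells given doxorubicin 25 µM after compound pretreatment; 18-22 h compound pretreatment then 72 h with doxorubicin before readout; 0% = doxorubicin-only wells and 100% = vehicle-treated cells without doxorubicin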
Phagocyt inh – inhibitors of macrophage phagocytosis | 110,000 tested, 0.07% active | inhibition, % at 5 µM | J774A.1 macrophage IgG-bead phagocytosis, imaging;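 active = inhibition above the mean of the plate negative controls plus 5 SD, cut at about 13% in these data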;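 also: phagocytic index as fraction of beads internalized from green versus red external bead signal; plate controls were DMSO negative control for no effect and cytochalasin-D positive control for full effect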
Mac1 fbg enh – increases human CD11b/CD18 adhesion to fibrinogen; P05107+P11215; K562 CD11b/CD18 adhesion to fibrinogen, ATPlite luminescence; activation, % at 10 µM; 93,000 tested, 0.07% active;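 active = 10 µM primary screen giving 50% or more activity, confirmed by 40% or more on retest at that dose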
Smad3 inh – blocks human Smad3 binding to FoxH1 peptide; P84022; TR-FRET Smad3/Dy647-FoxH1 peptide binding, europium anti-His; inhibition, % at 25 µM; 88,000 tested, 0.29% active;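 active = compounds that reduce the energy-transfer binding signal between the protein and its labelled peptide by more than half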;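 also: 0% = Smad3 plus labelled peptide maximal FRET and 100% = peptide-only background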
Target sequence (P84022 whole entry, looked up): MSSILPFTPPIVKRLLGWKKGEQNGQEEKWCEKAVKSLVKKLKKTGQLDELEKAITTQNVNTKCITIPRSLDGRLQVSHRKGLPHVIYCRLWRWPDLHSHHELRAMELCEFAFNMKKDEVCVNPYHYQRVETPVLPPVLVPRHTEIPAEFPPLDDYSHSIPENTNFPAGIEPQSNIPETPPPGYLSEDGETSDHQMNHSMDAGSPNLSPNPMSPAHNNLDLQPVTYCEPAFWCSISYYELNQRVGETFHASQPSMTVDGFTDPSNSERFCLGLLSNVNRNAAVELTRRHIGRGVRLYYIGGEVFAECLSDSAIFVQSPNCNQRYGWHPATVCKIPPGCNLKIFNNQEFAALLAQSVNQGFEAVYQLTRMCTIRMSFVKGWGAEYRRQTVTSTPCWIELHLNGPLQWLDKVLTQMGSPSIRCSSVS
Active calls of the source: *; . = not tested or not shown; [ ] = another dose, or the depositor's remark.

SMILES | MRP reversal | CD11b adhes inh | MRP1 act | Phagocyt inh | Mac1 fbg enh | Smad3 inh
CC(C)(C)NS(=O)(=O)c1ccc(CCC(=O)N2CCOCC2)cc1 | -8 | -11 | -4 | 22*[artifact] | 3 | 6
C[C@@H](SCc1ccccc1)C(=O)O | . | . | . | . | . | -5
O=C(CSc1nc2c(c(=O)[nH]1)CCC2)Nc1cccc(Cl)c1 | 4 | -10 | -2 | -1 | 0 | 2
CCOC(=O)c1ccccc1-c1csc(NS(=O)(=O)c2ccc(Cl)cc2)n1 | . | 54* | 0 | 0 | -4 | .
Cc1ccc(CSc2nc3ncccc3[nH]2)cc1 | 7 | . | -1 | . | . | -5
O=C(N/N=C/c1ccc(-c2ccc(S(=O)(=O)Nc3ncccn3)cc2)o1)c1cc2ccccc2cc1O | . | -11 | -2 | -1 | 53* | .
O=C(Nc1nc(=O)n(C(=O)C2CC2)s1)c1ccccc1 | . | 2 | 6.8* | 0 | 0 | .
CCOc1ccccc1C1C2CCCCC2(O)CCN1C(=O)c1cccs1 (stereo unspecified) | . | . | -2 | 2 | . | .
CCOC(=O)c1c(C)c(C)n(Cc2cccc(OC)c2OC)c1C | . | . | -2 | -3 | . | .
Cc1cc(Br)ccc1NC(=S)Nc1cccc([N+](=O)[O-])c1 | . | 99* | -3 | -9 | -10 | .
Cc1cc(C(=O)N/N=C/c2cc(Br)ccc2OC(=O)c2ccccc2)n[nH]1 | . | -35 | 9.4* | 0 | 4 | .
Cc1ccc(C(=O)Nc2nc(=O)n(C(=O)C3CC3)s2)cc1 | . | 12 | 1 | -1 | -4 | .
Cc1ccc2nc(N/N=C/c3cccc(C)n3)cc(C)c2c1 | . | . | . | . | . | 11
CCOC(=O)CN1C(=O)C(C)(C)Oc2ccc(C(=O)Nc3ccccc3OC)cc21 | -6 | 10 | 5.3* | 0 | -1 | 10
CCC(C)NC(=O)CC(NS(=O)(=O)c1ccc(C)cc1)c1ccc(OC)cc1 (stereo unspecified) | 11 | . | -3 | -1 | . | .
Cc1c(-c2nc(N)nc(C3CC3)c2C)nc(N)nc1C1CC1 | . | . | . | . | . | -4
Cc1nn(Cc2ccccc2)c(C)c1NC(=O)c1cccs1 | . | . | 0 | -4 | . | .
O=C(N1CCN(c2cccc(Cl)c2)CC1)C1(c2cccs2)CCOCC1 | . | 9 | 0 | . | -5 | .
COc1ccccc1/C=C1\SC(=S)N(Nc2nc(C)cc(C)n2)C1=O | . | . | -1 | . | . | .
COc1cc(C(=O)O)cc(Br)c1OC1CCCC1 | 3 | -5 | -2 | 1 | -2 | -2
Cc1ccccc1-n1nc2c(c1NC(=O)c1c(-c3ccccc3Cl)noc1C)CSC2 | -5 | 0 | -2 | 2 | 3 | 5
Cc1ccc(C2SCC(=O)N2Cc2cn3ccsc3n2)o1 (stereo unspecified) | -2 | 3 | -3 | 0 | 0 | 64*[fluorescence artefact?]
Cc1ccc(CC2SC(=O)NC2=O)cc1Cl (stereo unspecified) | 2 | . | 4.8* | . | . | 5
COc1ccc2c(c1)CN([C@H](C)[C@@H]1CC[C@@H]3[C@H]4CC[C@H]5C[C@@H](O)CC[C@]5(C)[C@@H]4CC[C@]31C)CO2 | . | . | . | . | . | 31
Cc1cc(C(=O)CN2C(=O)NC3(CCCc4sccc43)C2=O)c(C)n1-c1ccccc1 (stereo unspecified) | . | . | 4.8* | 3 | . | .
SMILES | MRP reversal | CD11b adhes inh | MRP1 act | Phagocyt inh | Mac1 fbg enh | Smad3 inh
CCc1nnc(NC(=O)c2ccc(S(=O)(=O)NCC(C)C)cc2)s1 | . | -27 | 9.6* | -1 | -1 | .
CCc1cccc(CC)c1N(COC)C(=O)Cn1ccccc1=N | . | -15 | -1 | 1 | 4 | .
CN(C)c1ccc(N/C=C/C(=O)c2ccco2)cc1 | 0 | 27 | 1 | 179* | 4 | -2
Cc1noc(/C=C/N(C)C)c1S(=O)(=O)N1CCCC(C(=O)NC2CCCCC2C)C1 (stereo unspecified) | -6 | 13 | 8.6* | 0 | -1 | 3
N#CCn1c(C2CCCCC2)nc2ccccc2c1=O | 9 | -2 | -4 | 0 | -2 | -1
N[C@H](CO)C(=O)NCC(=O)O | . | . | . | . | . | -4
Cc1noc(C)c1COc1ccc(C(=O)OCC(=O)NC23CC4CC(CC(C4)C2)C3)cc1 | 12 | 56* | 1 | -2 | 1 | -9
Cc1cccc2cc(CN(Cc3ccccc3)C(=O)N3CCOCC3)c3nnnn3c12 | -13 | . | . | . | . | 5
CCc1nnc(NC(=O)CCC(=O)N2CCN(Cc3ccc(Cl)cc3)CC2)s1 | -10 | -2 | 6.3* | 0 | 1 | 5
Cn1c(=O)n(C/C=C/c2ccccc2)c(=O)c2c1nc1n2CCCN1Cc1ccccc1 | 28 | 12 | 3 | 4 | -1 | 4
COc1ccc(-c2nn(-c3ccccc3)cc2CNC(=O)c2cccc([N+](=O)[O-])c2)cc1 | . | 6 | 0 | -4 | 7 | .
Cc1cc(N/N=C/c2ccccc2Cl)nc(NCc2ccccc2)n1 | . | . | 7.1* | -9 | . | .
COc1ccc(S(=O)(=O)Nc2cc(Sc3ncn[nH]3)c(O)c3ccccc23)cc1 | . | 90* | -2 | 2 | -5 | .
N#C/C(=N/Nc1ccccc1F)C(=N)N1CCOCC1 | . | -6 | 8.1* | . | 1 | .
CCCCc1ccc(/C=C2\C(=O)ON=C2c2ccccc2)s1 | . | . | -2 | 39*[artifact] | . | .
Cc1cc(C)c2c(n1)nn1c(C3CC3)cc(C(F)(F)F)nc21 | 18 | . | . | . | . | -3
CCn1cnc2c1c(=O)n(CC(=O)N1CCc3ccccc31)c(=O)n2Cc1ccccc1 | 3 | 4 | 2 | 0 | -3 | 2
O=C(C1CC1)N1CCC(c2nc(-c3ccc(S(=O)(=O)NCC4CCCO4)cc3)no2)CC1 (stereo unspecified) | -1 | 62* | -1 | -1 | -3 | 1
CC(O)(CS(=O)(=O)Cc1ccccc1)C(=O)Nc1ccc(C(F)(F)F)cc1 (stereo unspecified) | . | 17 | 7.9* | -1 | -2 | .
c1ccc(CNc2ncnc3ccccc23)cc1 | -3 | 66* | -1 | 1 | -4 | -6
CCc1nnc(NC(=O)c2ccc(-c3ccc(Cl)cc3)o2)s1 | 8 | -11 | 7.2* | -1 | 102 | -18
CC1=NN(C(N)=S)C(=O)C1N=Nc1ccc(C)cc1C (stereo unspecified) | . | -22 | -2 | 0 | -6 | .
COc1cc(C(=O)N2CCN(c3ncnc4sc(C)c(C)c34)CC2)cc(OC)c1OC | 22 | 60* | -1 | 2 | -12 | -5
CCNc1ccc(C(=O)OCC(=O)c2cc(C)n(Cc3ccc4c(c3)OCO4)c2C)cc1[N+](=O)[O-] | . | . | 5.2* | -5 | . | .
COC(=O)CC[C@@H](C)[C@H]1CC[C@H]2[C@@H]3CC[C@H]4C[C@@H]5CC[C@@]4(C)[C@]3(O5)[C@H](Br)[C@@H](Br)[C@]12C | . | . | . | . | . | -10
NS(=O)(=O)c1ccc(NCc2cnc3ccccc3n2)cc1 | . | . | . | . | . | 9
Cn1ccnc1-c1nc2ccccc2[nH]c1=O | 82* | . | -2 | . | . | 12
Cc1csc(NC(=O)c2cc3c(C)nn(Cc4ccccc4Cl)c3s2)n1 | . | . | 5.0* | -1 | . | .
O=C(CSc1nnnn1C1CC2CCC1C2)Nc1ccnc2ccccc12 (stereo unspecified) | 0 | 100* | -5 | -1 | -13 | 11
CCOc1ccccc1N(C(=O)c1snc(C(N)=O)c1N)C(C(=O)NCCC(C)C)c1ccco1 (stereo unspecified) | -10 | -2 | 5.3* | 0 | -2 | 8

Screening data (PubChem)
